Test results: ChEMBL document CHEMBL4513216, “Probing the Open Global Health Chemical Diversity Library for Multistage-Active Starting Points for Next-Generation Antimalarials” (ACS Infect Dis, 2020)
The whole screen tested about 69,000 compounds, of which about 8,600 (12%) showed an effect of 50% or more. Shown is part of a subset that was picked to be rich in strong results.

Test system: Plasmodium berghei
Test: Screen against P. berghei liver stage (PbLuc), transformed with Luciferase, at 10uM
Assay type: functional, HepG2
Details: tested at 10 uM

Row | SMILES | INHIBITION [%]
1 | c1ccc2nc(N3CCOC(Cn4cncn4)C3)cnc2c1 (configuration not stated) | -44.3
2 | CCN(CC1CCCCO1)C(=O)CCNC(=O)c1ccccc1F (configuration not stated) | 28.5
3 | Cc1noc(C(C)N2CCN(Cc3noc(C4CC4)n3)CC2)n1 (configuration not stated) | 37.4
4 | CN1CCN(CC2(O)CCCN(C(=O)Cc3cccc(O)c3)CC2)CC1 (configuration not stated) | -2.09
5 | CCS(=O)(=O)N1CCC2(CC(=O)N(c3ccc4c(c3)OCO4)C2)C1 (configuration not stated) | -30.6
6 | CCOc1cc(CN(C)CCC#N)ccc1OC(F)F | 64.1
7 | O=C(c1ccnnc1)N1CCn2cc(CN3CCCCC3)nc2C1 | 41.6
8 | Cc1ccc(C(=O)N2C[C@@H]3CN(c4ncccn4)C[C@@H]3C2)cn1 | 76.4
9 | N#Cc1ccc(OCC(O)CN2CCC(c3ccn[nH]3)CC2)cc1 (configuration not stated) | 7.08
10 | CC(C(=O)N(C)Cc1noc(C2CCC2)n1)N1CCc2ccccc2C1 (configuration not stated) | 25.8
11 | O=C1COC2(CCN(CC3CC3)CC2)CN1c1ccccc1 | 36.8
12 | Cc1cc(C)n(CCCN(C)Cc2cn[nH]c2-c2ccc(F)cc2)n1 | 14
13 | CCn1cc(Cl)c(C(=O)NCCCO)n1 | 20.1
14 | CC(C)Oc1ccc(Cl)c(C(=O)N2CCN(CCO)CC2)n1 | 33.3
15 | CCn1nc2c(cc1=O)CN(Cc1nc(-c3ccoc3)no1)CC2 | 42.1
16 | Cc1nn(C)cc1C(=O)N1CCCC(n2cncn2)C1 (configuration not stated) | 9.14
17 | CN(C)CCN1CCO[C@@H]2CN(C(=O)c3cccs3)CC[C@@H]2C1 | 15.9
18 | Cc1nc2cc(CNC(=O)C3CC(=O)N(C4CCCC4)C3)ccc2n1C (configuration not stated) | 53.7
19 | CC1CN(C)CCN1Cc1cccc(C(=O)N(C)C)c1 (configuration not stated) | -32
20 | O=C(NCc1ccco1)[C@H]1C[C@@H]2CCN(c3ccncn3)C[C@@H]2O1 | 21.7
21 | CC(C)Cc1noc(C2CCN(C(=O)c3cccs3)CC2)n1 | 17
22 | NC(=O)CNC(c1ccccc1)c1ccc(OC(F)F)cc1 (configuration not stated) | -11.9

Row | SMILES | INHIBITION [%]
23 | CC(=O)N1CCC1c1cc(N2CCSCC2)nc(C)n1 (configuration not stated) | 29.5
24 | CCN(CC1CN(CC2CCC2)CCO1)c1cccnn1 (configuration not stated) | 62.8
25 | COc1ccc(OC)c(C(O)CN2CCN(C3CCCC3)CC2)c1 (configuration not stated) | -113
26 | Cc1cccnc1NC(=O)NC(CCO)C(C)(C)C (configuration not stated) | 28.3
27 | CN(C)C1(CNC(=O)CC=Cc2ccc(F)cc2)CCOCC1 | -18
28 | COc1ccc(OCCN(C)c2cc(C)nc(N)n2)cc1 | 45.4
29 | Cc1nc(N(C)C)nc(NCCc2ccccn2)c1C | -43.6
30 | COCCOc1ncccc1CNC(=O)N1CCOCC1 | 44.3
31 | COc1ccccc1CC(=O)N1CCCC(n2nc(C)cc2C)C1 (configuration not stated) | 27.1
32 | O=C(O)CC1COCCN1Cc1ccccc1-c1ccccc1 (configuration not stated) | -4.56
33 | O=C(c1ccoc1)N1CCCn2cnc(COCC3CC3)c2C1 | 39.2
34 | CN(C)C(=O)COC1COC2(CCN(c3cnccn3)CC2)C1 (configuration not stated) | 21.6
35 | Cc1ccc(-c2nc(CN3CCn4c(nnc4C4CC4)C3)no2)cc1 | 24.7
36 | CN(Cc1ccco1)C1CCC12CCN(C(=O)c1ccco1)CC2 (configuration not stated) | -77.5
37 | c1cnc(N2CCO[C@H]3CN(Cc4csnn4)C[C@H]32)nc1 | 42.7
38 | CCC(C)N(Cc1cccnc1)C(=O)c1ccc(OC)cc1O (configuration not stated) | 32.9
39 | Cc1nnnn1CCC(=O)N1CCC2(CCC(=O)N(CC3CC3)C2)CC1 | 8.38
40 | Cc1nc(C)n(CC2CCCN2Cc2cn3ccccc3n2)n1 (configuration not stated) | -17.6
41 | Cc1ncc2c(n1)CN(CC1CCCCO1)CC2 (configuration not stated) | 3.17
42 | N#Cc1ccc(CNC(=O)NC2CCN(CC(F)F)CC2)cc1 | 26.1
43 | N#Cc1ccc(C(=O)N2CCn3cc(CN4CCCCC4)nc3C2)cc1 | 52
44 | CCC1CCCCCN1C(=O)c1nnc2ccccc2c1N (configuration not stated) | 40.3

Row | SMILES | INHIBITION [%]
45 | O=C(NCc1ccon1)Nc1cc(F)ccc1N1CCCCC1 | 28.8
46 | O=C(Nc1cnccn1)[C@H]1CO[C@H]2CCN(c3ncc(F)cn3)C[C@H]2C1 | 27.3
47 | O=C(Nc1ccccc1N1CCOC1=O)N1CCSCC1 | 52.2
48 | Cc1cc(C(=O)NCc2c(C)nn(C)c2C)nc(N2CCOCC2)n1 | 12.9
49 | COc1ccc(C(=O)Nc2cccc(SC)c2)c(OC)n1 | -138
50 | CN(C)C(=O)CO[C@H]1CN(Cc2ccsc2)[C@@H]2COC[C@H]12 | -0.284
51 | CCOC(=O)N1[C@@H](c2ccco2)[C@@H](CO)C[C@]12CCCCNC2=O | 1.04
52 | Fc1cccc(-c2noc3c2CN(Cc2cncn2C2CC2)CC3)c1 | 33.3
53 | Cc1cnn(CC(C)NCc2nc(-c3ccsc3)oc2C)c1 (configuration not stated) | -7.31
54 | Cc1ccn(-c2ccccc2NCc2scnc2C)n1 | 58.3
55 | Cc1nc2c(c(N[C@H](C(N)=O)C(C)C)n1)Cc1ccccc1OC2 | -19.8
56 | O=C1CCC(=O)N1c1nn(Cc2c(F)cccc2Cl)cc1Cl | 24.8
57 | COc1ccc(F)cc1C(=O)N(C)[C@@H]1CC[C@@H](O)[C@@H]1O | -42
58 | CN1CCN(C(=O)N2C[C@@H]3CC[C@H]2CN(Cc2ccccc2)C3)CC1 | 30.9
59 | Cn1cnnc1-c1ccnc(NCc2ccc(Br)cc2)c1 | 8.05
60 | O=C(CCn1ccnc1)N1CC[C@H](Oc2ccc(F)cc2)[C@@H](O)CC1 | 32.05
61 | Nc1nccc(C2CCCN(CC3CC3)C2)n1 (configuration not stated) | 23
62 | CC(C)CCC(C)NC(=O)CN1C=Nc2ccccc2S1(=O)=O (configuration not stated) | 12.7
63 | Cc1cc(NC(=O)NCc2ccc(S(=O)(=O)N3CCCC3)s2)no1 | 68
64 | NC(=O)NC(CC(=O)N1CCc2sccc2C1)c1cccc(Br)c1 (configuration not stated) | 14.9
65 | O=C1NC2(CCN(C(=O)N3CCOCC3)CC2)CC1c1cccnc1 (configuration not stated) | 9.34
66 | CCn1c(CN2CCN(C(=O)C3CCC3)CC2)nc2c(F)cccc21 | 18.04

Row | SMILES | INHIBITION [%]
67 | COc1ccccc1OC1CN(C(=O)c2c(C)nc3ccc(C)cn23)C1 | 86.8
68 | CCn1nc2c(cc1=O)CN(Cc1nc(C)c3ccccc3n1)CC2 | -3.72
69 | Cn1ccc(CN2CCN(CC3CC3)CC2)cc1=O | 21.5
70 | COc1cccc(OCC(=O)N(C)c2cccnc2)c1 | 53.7
71 | CNC(=O)c1cn2cc(-c3ccc(F)cc3)n(CC=C(C)C)c(=O)c2n1 | 69.3
72 | CCCS(=O)(=O)N1CC[C@H]2OCC[C@@]2(c2nnc(C)o2)C1 | 55.5
73 | CCC(NC(=O)Nc1ccc(OC)c(C)c1)c1ccncc1 (configuration not stated) | 26.6
74 | CC(C)c1cccc(NC(=O)Cn2c(=O)n(C)c(=O)c3sccc32)c1 | 74.7
75 | O=C1CCCC2(CCN(C(=O)c3ccccn3)CC2)N1 | 17.4
76 | CCN(CC)C(=O)Nc1ccc(C(=O)N(C)C)c(C)c1 | 19.7
77 | C=C1C(C)(C)[C@@H]2CC[C@]1(C(=O)N1CCC(n3cc(CCO)nn3)CC1)C2 | -10.9
78 | CN(C)c1nccc(-c2c[nH][nH]c2=O)n1 | 42.6
79 | Cc1cc(C(=O)N2CCOC(c3nc(C)n[nH]3)C2)[nH]n1 (configuration not stated) | 28.5
80 | CCn1ncc(-c2cc(C(F)F)n3nc(CCC(=O)O)nc3n2)c1C | 20.4
81 | CCc1nc(CNc2cc(C)nc(-c3cccnc3)n2)cs1 | 54.9
82 | NC(=O)CN1CCC(C(=O)NCCn2cc(Cl)cn2)CC1 | 61
83 | CNc1cc2c(nn1)CCN(C(=O)c1ccc(-n3cccn3)nc1)C2 | 35.7
84 | CCn1nc(C)c(CCNC(=O)C2CCCN(C(N)=O)C2)c1C (configuration not stated) | -8.11
85 | COCc1nn(C(C)C)c2c1CCN(Cc1ccc(C)s1)C2 | -6.53
86 | COCCNC(=O)c1ccc(C)c(-n2cccc2)c1 | -15
87 | Cc1noc(C)c1CN(C)Cn1nccc1-c1cccnc1 | 36.2
88 | O=C(c1ccccn1)N1CCC(Cc2cnc3[nH]ccc3c2)CC1 | -12.2

Row | SMILES | INHIBITION [%]
89 | Cc1ccc(Oc2ccc(NC(=O)NCC3CCOC3)cn2)cc1C (configuration not stated) | 58.2
90 | CN(C)C1COC2(CCN(Cc3ccc4c(c3)OCO4)CC2)C1 (configuration not stated) | -50.4
91 | CCN(Cc1ccoc1)C(=O)C1CN(C(=O)OC(C)(C)C)C1 | -26.7
92 | Nc1cc(C(=O)N2CCC(Oc3cccc(C(F)(F)F)c3)CC2)ccn1 | 38.3
93 | CCn1ccnc1CN1CCN(CC(O)CN2CCOCC2)CC1 (configuration not stated) | 12.415
94 | CSc1ccc(C(=O)N2C[C@@H]3CC[C@H]2CN(Cc2cccnc2)C3)cc1 | -5.19
95 | CCOc1cncc(N2CCCC2c2nnc3n2CCCCC3)n1 (configuration not stated) | 24.2
96 | CC(NCc1ccccc1O)c1ccc(-n2ccnc2)cc1 (configuration not stated) | 61.9
97 | CCO[C@H]1CC[C@H]2[C@@H]1OCCN2C(=O)COc1ccccc1 | 62
98 | CC1CCCN(S(=O)(=O)NCc2ccccc2Cn2cncn2)C1 (configuration not stated) | 37.4
99 | COCCN1CCC2(CC1)CC(COC)N(c1ncccn1)C2 (configuration not stated) | 23.5
100 | Cn1cnc2c(-c3cccnc3)nc(C3CCNCC3)cc21 | 48.4
101 | COC(=O)c1ccc(CN(C)C(=O)c2cnsn2)cc1 | 64.1
102 | Cn1cc(NC(=O)CCc2ccsc2)ccc1=O | 59.3
103 | Fc1ccc(C(CNc2ccncn2)N2CCCC2)cc1 (configuration not stated) | 45
104 | COc1cccc(OC2CN(C(=O)c3sccc3C)C2)c1 | -17.6
105 | O=C(CC1CC1)N1Cc2nccn2CC(COc2cccnc2)C1 (configuration not stated) | 13.5
106 | CNc1cc(C(=O)NCCC2=CSC3=NCCCN23)ccn1 | 50.3
107 | NC(=O)N1CCC2(CC1)CN(Cc1cccnc1)C(=O)CO2 | 2.4
